In PubChem BioAssay AID588590 (National Center for Advancing Translational Sciences (NCATS), 2011):
Where “and” joins values, the source holds several entries; their conditions need not be identical. Equal entries are not always repeated. The whole screen tested about 390,000 compounds, of which about 4,000 (1%) were called active. About 7% were inconclusive and are not listed. The call rests on the fitted dose curve; in most records, active means well fitted inhibition curve with a large enough effect; inconclusive means small, poorly fitted or top-dose-only effect, or another doubt; inactive means no such curve, though single readings can be large or run the other way. What follows is part of a selection rich in actives, with near analogues and random picks from the rest.

Target: DNA polymerase iota (Homo sapiens) (UniProt Q9UNA4)
Test: qHTS for Inhibitors of Polymerase Iota
Conditions: Pol iota fluorescent replication assay, 10 min; series mostly up to 115 µM; activity, negative = inhibition: at the top concentration
Outline: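 Pol iota at 10 nM preincubated 15 min with compounds at room temperature; reaction started with fluorescent substrate, 50 nM final. Fluorescence read kinetically at 0 and 10 min; buffer-only wells as negative control.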
Potency means the concentration at half of the fitted maximal effect.

DNA polymerase iota (Homo sapiens), sequence (Q9UNA4 whole entry, looked up): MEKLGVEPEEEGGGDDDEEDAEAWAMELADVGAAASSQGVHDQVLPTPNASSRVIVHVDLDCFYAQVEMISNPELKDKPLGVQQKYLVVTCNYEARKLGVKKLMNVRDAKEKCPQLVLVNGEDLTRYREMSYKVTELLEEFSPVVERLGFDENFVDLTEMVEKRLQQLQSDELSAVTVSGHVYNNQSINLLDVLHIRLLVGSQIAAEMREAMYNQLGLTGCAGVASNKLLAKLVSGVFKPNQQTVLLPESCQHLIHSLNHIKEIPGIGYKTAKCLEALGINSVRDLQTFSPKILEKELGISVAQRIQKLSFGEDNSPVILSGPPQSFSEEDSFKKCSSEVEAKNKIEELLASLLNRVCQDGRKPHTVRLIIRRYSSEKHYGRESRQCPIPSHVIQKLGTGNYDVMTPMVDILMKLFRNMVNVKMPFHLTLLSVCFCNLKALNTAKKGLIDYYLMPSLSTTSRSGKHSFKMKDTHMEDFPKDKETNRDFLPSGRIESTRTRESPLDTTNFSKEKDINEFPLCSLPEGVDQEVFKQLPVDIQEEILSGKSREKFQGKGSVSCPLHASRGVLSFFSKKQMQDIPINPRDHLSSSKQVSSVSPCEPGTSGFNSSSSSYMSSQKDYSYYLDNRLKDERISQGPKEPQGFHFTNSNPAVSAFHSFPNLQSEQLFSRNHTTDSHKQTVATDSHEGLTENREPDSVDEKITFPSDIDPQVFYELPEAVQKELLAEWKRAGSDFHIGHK

activity, negative = inhibition, inactive:
CCN(CC)c1nc(C#N)nc(OC)n1 -19.6%
COc1cc2nc(N3CCCN(C)CC3)nc(NC(C)C)c2cc1OC 35.2%
COc1ccc(-c2nc(SCC(=O)N3CCOCC3)n[nH]2)cc1 9.38%
CCC(=O)N1CCc2cc(Br)cc(S(=O)(=O)CCC(=O)N3CCN(c4ccc(F)cc4)CC3)c21 15.6%
O=C(Nc1ccccc1C(F)(F)F)c1nc(S(=O)(=O)Cc2ccccc2F)ncc1Cl -5.98%
Cc1cccc(CCNC(=O)c2ccc3c(c2)nc2n3CCC(C)C2)c1 (centres undefined) 21.1%
CCc1ccc(NC(=O)CN2C(=O)C(c3ccccc3)=NC23CCCCCC3)cc1 -2.09%
O=C(NCCS(=O)(=O)N1CCN(c2ccc(F)cc2)CC1)c1ccccc1Br 34.6%
CCc1ccc(OCCCn2c(CCCNC(=O)C3CCCCC3)nc3ccccc32)cc1 22.4%
O=C(NCCc1ccccn1)c1ccc(COc2ccccc2)o1 11.1%
COc1ccccc1CNc1nccn(-c2ccc(F)cc2)c1=O 23%
S=c1[nH]c(=S)c2n[nH]nc2[nH]1 21.1%
Cc1cc2nn(-c3ccc(Cl)cc3)nc2cc1NC(=O)C(C)C -5.65%
COc1cccc(C(=O)Nc2ccc3oc(-c4ccc5ccccc5c4)nc3c2)c1 -20.5%
COc1ccc(CNC(=O)CCC(=O)Nc2nnc(C(C)C)s2)cc1 39.1%
CCC(Sc1nnc(-c2ccc(OC)cc2)c(-c2ccc(OC)cc2)n1)C(=O)NC1CCCCC1 (centres undefined) 9.48%
OC(CBr)C[n+]1cccc2cc(Br)ccc21 (centres undefined) 4.11%
N#Cc1ccc[n+](CC(=O)c2ccc(F)cc2)c1 8.91%
CCN(CC)CCNC(=O)CN1N=C(c2ccc(OC)cc2)CCC1=O 1.32%
CCc1ccc(N2CC(C(=O)Nc3ccc(S(=O)(=O)Nc4nccs4)cc3)CC2=O)cc1 (centres undefined) 7.88%
CCc1nn(CC(=O)Nc2cccc(C)c2C)c(=O)c2cc3sccc3n12 -1.22%
O=C(NCCc1csc(-c2ccc(C(F)(F)F)cc2)n1)C(=O)Nc1ccc(F)c(Cl)c1 20.5%
O=C(Nc1ccc(OC(F)(F)F)cc1)C1CCCN(S(=O)(=O)c2ccc(Br)s2)C1 (centres undefined) 22.4%
COc1ccc(NC(=O)CCCc2nnc3n(CCC(C)C)c(=O)c4sccc4n23)c(OC)c1 9.5%
OCCN1CCOCCOCCN(CCO)CCN(CCO)CC1 10.2%
COc1ccc(-c2nc(=N)sn2-c2ccccc2)cc1 -18.6%
O=C(CSCc1cnn(-c2ccccc2)c1-n1cccc1)NCc1ccccc1Br 20.1%
CCOc1ccccc1C(=O)NCc1ccc2c(c1)CCN2C(=O)c1ccc(F)cc1 38.3%
Cc1ccc(NC(=O)CSc2nc3c(c(=O)[nH]2)CN(Cc2ccc4c(c2)OCO4)CC3)cc1C 93.1%
COc1ccccc1-c1cc2nc(C)c(CCC(=O)NC3CCCCC3)c(C)n2n1 14.6%
O=C(COC(=O)CCc1ccc(S(=O)(=O)N2CCOCC2)cc1)Nc1cccc(Cl)c1 108%
CC(=O)c1ccc(S(=O)(=O)N2CCC3(CC2)OCCO3)cc1 16.8%
CCOc1cc(C(=O)O)ccc1OCCOc1ccccc1 21.3%
Cc1cc(C)c(-c2csc(NC(=O)CCCc3nc4ccccc4c(=O)[nH]3)n2)c(C)c1 -0.398%
OC(Cc1ccc2ccccc2n1)c1ccc(Cl)c(Cl)c1 (centres undefined) 13.3%
CCc1ccc2ncc3c(-c4ccc(C)cc4)nn(CC(=O)NCc4ccccc4)c3c2c1 -9.65%
COc1ccc(N2CCN(S(=O)(=O)c3ccc4c(c3)NC(=O)C(C)C(=O)N4)CC2)cc1 (centres undefined) -18.4%
C=Cc1ccc(Cn2c(C(=O)OC)cc3sc(C)cc32)cc1 30%
CSc1ccccc1-c1nnc(NC(=O)c2ccc3c(c2)OCCO3)o1 -15.2%
COC(=O)C1=C(C)NC(=O)/C1=C/c1ccc(CNS(=O)(=O)c2ccc(C)cc2)o1 8.35%
CCc1ccc(Nc2nn3c(=O)c4cc5c(cc4nc3s2)OCO5)cc1 -22.5%
COc1cc2nc(Cl)nc(NC3CC3)c2cc1OC 17.8%
COc1ccccc1/C=C/C=N/n1c(-c2ccc(Cl)cc2Cl)n[nH]c1=S 23.2%
O=S(=O)(NCc1ccccc1)c1ccc(S(=O)(=O)N2CCCC2)cc1 55.4%
CCn1c(C)c(C)c2cc(C(=O)NCCc3cc(OC)ccc3OC)ccc21 10.3%
CC1(C)CC(=O)C/C(=N\NC(=O)c2cccs2)C1 1.79%
O=C(NCc1ccccc1)c1cc(-c2cccc(Cl)c2)on1 -3.04%
Cc1ccc(-c2nc(Cn3c(=O)cc(-c4ccccc4)c4c(C)nn(C)c43)c(C)o2)cc1 -6.95%
COCCCNC(=O)Cc1ccc(-n2c(C)nc3cccnc32)cc1 -18.4%
CCc1ccc(S(=O)(=O)c2nnn3c2nc(NCc2ccccc2OC)c2cc(Cl)ccc23)cc1 26.5%
CC(=O)N1CCCc2cc(S(=O)(=O)N3CCC(C(=O)NC4CCCCC4)CC3)ccc21 11.2%
Cc1c(Cl)cccc1NC(=O)C1CCCN(C(=O)c2cnn(-c3ccccc3)c2-n2cccc2)C1 (centres undefined) 27.3%
COc1ccc(OC)c(NC(=O)CN2CCCN(Cc3cc(C)ccc3C)S2(=O)=O)c1 6.44%
COc1ccc(N2CCN(C3CC(=O)N(c4ccc5c(c4)OCCO5)C3=O)CC2)cc1 (centres undefined) -17.7% [at 58.9 µM]
CC(=O)Nc1ccc(S(=O)(=O)NC2(C(F)(F)F)C(=O)Nc3c2c(=O)[nH]c(=O)n3Cc2ccccc2)cc1 (centres undefined) 13%
COc1ccccc1CNC(=O)CS(=O)(=O)c1cccc2nsnc12 1.49%
Cc1ccc(Cl)cc1NC(=O)Cc1ccc(-n2c(C)nc3cccnc32)cc1 16.1%
CCOc1ccc(NC(=O)C/C(C)=N/NC(=O)Cc2cccs2)cc1 16.3%
c1ccc(Cn2nnc3c(N4CCCCC4)ncnc32)cc1 47.3%
O=C(c1ccc2c(c1)N(Cc1ccccc1)C(=O)c1ccccc1S2(=O)=O)N1CCCC1 10.1%
CC(NC(=O)c1ccc(N2CCNCC2)c([N+](=O)[O-])c1)C12CC3CC(CC(C3)C1)C2 (centres undefined) 6.58%
Fc1ccc(CN2CCc3nc(Nc4ccccc4)ncc3C2)cc1F 8.9%
CCOc1ccc(OCC)c(NC(=O)CN(c2ccc(C)cc2)S(=O)(=O)c2c(C)n[nH]c2C)c1 9.87%
COc1ccc(-c2[nH]c3c(c2-c2c(-n4cccc4)n(C)c(=O)n(C)c2=O)c(=O)n(C)c(=O)n3C)cc1 33.3%
Cc1ccc(CNC(=O)CSC2=Nc3ccccc3C3=NC(C)C(=O)N23)cc1 (centres undefined) -0.464%
Clc1cccc[n+]1CCCC[n+]1ccccc1Cl 3.89%
O=C(Cc1ccccn1)c1ccc(O)cc1O -3.24%
Cc1cccn2c(=O)c(/C=C(\C#N)S(=O)(=O)c3ccc(Cl)cc3)c(N3CCC(C(N)=O)CC3)nc12 -8.99%
CC1CCN(c2nc3ccc(C(=O)N4CCN(c5ccccc5)CC4)cc3s2)CC1 -4.14%
Cc1ccccc1NC(=O)Cn1c(=O)n(Cc2ccco2)c(=O)c2ccc(C(=O)NC3CCCC3)cc21 11.1%
COc1ccccc1CCNC(=O)c1cccn1-c1nnc(N2CCCCC2)s1 3.68%
COc1ccc(NC(=O)CN2C(=O)C(c3ccccc3)=NC23CCCCCC3)cc1OC -12.5%
Cn1c(=O)sc2cc(NS(=O)(=O)c3ccc(C(C)(C)C)cc3)ccc21 20.1%
Cc1cc(C)c2oc(C(=O)Nc3ccc(S(=O)(=O)N4CCCCCC4)cc3)cc(=O)c2c1 5.81%

Potency, active:
C=CCC1=C/C(=C\c2c(N)n3nc(CC(=O)N4CCOCC4)sc3nc2=O)C=C(OC)C1=O 22.4 µM
Cc1noc(C)c1S(=O)(=O)Nc1ccc(C(=O)N2CCN(c3ccc(F)cc3)CC2)cc1 79.4 µM
CCCN1CCN(C(=O)Cn2ncc3ccccc32)CC1 39.8 µM
CN1CCOC1c1ccc(C2OCCN2C)cc1 (centres undefined) 20 µM
CSc1nnc(SCc2nc3sc(C(=O)O)c(C)c3c(=O)[nH]2)s1 3.98 µM
CC(C)c1ccc2c(c1)c(SC(C)(C)C)c(CC(C)(C)C(=O)O)n2Cc1ccc(Cl)cc1 28.2 µM
CCc1ccc(NC(=O)C2CCCN2S(=O)(=O)c2ccc3nc(-c4ccccc4)[nH]c3c2)cc1 (centres undefined) 89.1 µM
CN=C1SC(C(=O)O)CC(=O)N1C (centres undefined) 89.1 µM
Cc1ccc(N=C2NC(=O)/C(=C/C=C/c3ccco3)S2)cc1C 11.2 µM
O=C(c1[nH]ncc1-c1ccc(Cl)cc1)C1CO1 (centres undefined) 56.2 µM
O=C(O)c1ccc(NN=CC2=C(N3CCOCC3)/C(=C/c3ccccc3)CC2)cc1 20 µM
CO/N=C(\C(=O)N[C@@H]1C(=O)N2C(C(=O)O)=C(COC(C)=O)CS[C@H]12)c1csc(N)n1 (stereo in doubt) 20 µM and 17.8 µM and 11.2 µM
CN(C(=O)COC(=O)c1cc(-c2ccco2)nc2ccccc12)C1CCS(=O)(=O)C1 (centres undefined) 3.55 µM
Fc1ccc(Nc2nc(SCc3ccccc3Cl)nc3ccccc23)cc1 79.4 µM
O=C(COc1ccc(/C=N/NC(=O)c2ccc(O)cc2)cc1)Nc1ccc([N+](=O)[O-])cc1 3.98 µM
CN(C)c1ccc(/C=C/c2sc3ccccc3[n+]2C)cc1 79.4 µM
O=C(CSc1nc2ccccc2c(=O)[nH]1)Nc1nc(-c2ccc(Br)cc2)cs1 6.31 µM
CC(=O)Nc1c2c(nn1-c1cccc(C)c1)CSC2 50.1 µM
O=C1/C(=C\c2ccc([N+](=O)[O-])cc2)CS(=O)(=O)C/C1=C/c1ccc([N+](=O)[O-])cc1 11.2 µM
COc1cccc(CNC(=O)c2ccc3c(Cl)c4c(nc3c2)CCCC4)c1 89.1 µM
